The values that follow come from PubChem BioAssay (Tox21).

The structures appear in SMILES notation. Values joined by “and” are separate entries in the source; they are usually repeats but may differ in a detail not shown here. Equal entries are not always repeated. Records with an inconclusive call do not appear. Some structures have more than one record in an assay (separate samples or runs), and their calls can disagree. Active and inactive are the calls of the source. The call rests on the fitted dose curve; in most records, active means well fitted curve in the direction sought with a large enough effect in the repeat runs; inconclusive means weak or mixed curves; inactive means no such curve, though single readings can be large; an effect the other way counts as inactive or inconclusive.

Assay [1] in a line: qHTS RealTime-Glo MT Cell Viability Assay in HEK293 cells - 16 hour (AID 1224872). Further: nearly all actives have a fitted effect of over 50% in size. Further: potency means the concentration at half of the fitted maximal effect. In short, it runs like this: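 Tox21 10K qHTS, HEK293, 600 cells/well, RealTime-Glo reagent co-dispensed with cells; 5 h preincubation, compound by pintool, 37 C, luminescence at 0–40 h.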
Assay [2] is described as follows: qHTS RealTime-Glo MT Cell Viability Assay in HepG2 cells - 8 hour (AID 1224873). Further: nearly all actives have a fitted effect of over 55% in size. In short, it runs like this: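 HepG2 cells (600/well) mixed with RealTime-Glo MT reagent, settled 5 h at 37 C/5% CO2 before compound addition. Nonlytic NanoLuc luminescence from viable-cell prosubstrate reduction read repeatedly during 40 h treatment at 37 C.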
A short description of assay [3]: qHTS RealTime-Glo MT Cell Viability Assay in HEK293 cells - 40 hour (AID 1224874). Further: nearly all actives have a fitted effect of over 50% in size. Further: potency means the concentration at half of the fitted maximal effect. The note with it: RealTime-Glo luminescence; max response: stronger effect = lower value. The procedure, abridged:
(§1)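 Kinetic, non-lysing viability readout. Seed HEK293 (600/well) with reagent, incubate 5 h at 37 C/5% CO2, pin 23 nL compound in DMSO, incubate at 37 C, read luminescence at 0, 8, 16, 24, 32, 40 h.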

Assay [4] is described as follows: A CellTox Green Cytotoxicity Assay to monitor cytotoxicity in HEK293 cells - 24 hour (AID 1224875). Further: nearly all actives have a fitted effect of over 45% in size. Further: potency means the concentration at half of the fitted maximal effect. In short, it runs like this: (§2)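 Real-time, in one plate: 600 HEK293 cells/well with dead-cell DNA dye, pinned compound after 5 h, 37 C incubation over 40 h; viable cells give no appreciable fluorescence.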
The nature of assay [5]: A CellTox Green Cytotoxicity Assay to monitor cytotoxicity in HepG2 cells - 16 hour (AID 1224876). Further: nearly all actives have a fitted effect of over 45% in size. Further: potency means the concentration at half of the fitted maximal effect. The procedure, abridged:
(§3)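 Cytotoxicity was tracked as dead-cell DNA fluorescence in HepG2 cells treated with test compounds at 37 C; each time-point value comes from one kinetic series spanning 0, 8, 16, 24, 32 and 40 h.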

A short description of assay [6]: qHTS RealTime-Glo MT Cell Viability Assay in HepG2 cells - 32 hour (AID 1224877). Further: nearly all actives have a fitted effect of over 55% in size. Further: potency means the concentration at half of the fitted maximal effect. In short, it runs like this:
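Cells + NanoLuc/prosubstrate dispensed (600 cells/well) → 5 h at 37 C/5% CO2 → compounds in DMSO transferred → 40 h incubation at 37 C, luminescence read at 0, 8, 16, 24, 32, 40 h.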

Assay [7] in a line: A CellTox Green Cytotoxicity Assay to monitor cytotoxicity in HepG2 cells - 24 hour (AID 1224878). Further: nearly all actives have a fitted effect of over 45% in size. Further: potency means the concentration at half of the fitted maximal effect. In short, it runs like this:
as §3

Assay [8] in a line: A CellTox Green Cytotoxicity Assay to monitor cytotoxicity in HepG2 cells - 40 hour (AID 1224879). Further: nearly all actives have a fitted effect of over 40% in size. Further: potency means the concentration at half of the fitted maximal effect. In short, it runs like this:
as §3

Assay [9] is described as follows: qHTS RealTime-Glo MT Cell Viability Assay in HEK293 cells - 0 hour (AID 1224880). Further: nearly all actives have a fitted effect of over 45% in size. Further: potency means the concentration at half of the fitted maximal effect. The procedure, abridged:
as §1
Background: Quantitative high-throughput screening tests each substance at several concentrations.

The nature of assay [10]: A CellTox Green Cytotoxicity Assay to monitor cytotoxicity in HEK293 cells - 32 hour (AID 1224881). Further: nearly all actives have a fitted effect of over 40% in size. Further: potency means the concentration at half of the fitted maximal effect. The procedure, abridged: as §2
On the % scale 0 is the no-effect control and ±100 the full control effect.

For `Cc1cc(C(C)(C)C)c(O)c(C(C)(C)C)c1`, the Potency entry in assay [1], in assay [2], in assay [5], in assay [6], in assay [7] and in assay [8] was “inactive” in each case. The Potency entry in [9] is “inactive”. The max response in assay [3] is -21.9% (inactive) and 0.957% (inactive) and 2.01% (inactive). Moreover, the Potency in [4] and in [10] was 49.1 µM (active) throughout.
Regarding `Oc1ccc(Cl)cc1Cc1cc(Cl)ccc1O`, the Potency in [1] was 22.3 µM (active); in assay [3] it was 17.7 µM (active) and 43.6 µM (active) and 16.9 µM (active); in [6] it was 49.9 µM (active). The Potency result in assay [2], in [4], in [5], in [7], in [8] and in assay [9] was “inactive” in each case. In assay [10], the Potency result is “inactive”.
For the molecule `CC(C)CCOCc1ccccc1`, the Potency result in assay [1], in [2], in [4], in assay [5], in assay [6] and in assay [7] was “inactive” in each case. Moreover, the Potency result in assay [8], in [9] and in assay [10] was “inactive” throughout. Besides, in assay [3], the max response is 2.97% (inactive).
On to `CCCCCCC(O)CCCCCCCCCCC(=O)O` (stereo not given), for which the Potency result in [1], in [2], in assay [4], in assay [5], in assay [6] and in assay [7] was “inactive” throughout. The Potency entry in [8], in [9] and in assay [10] was “inactive” in each case. The max response in [3] is -19.9% (inactive) and -13.9% (inactive).
As for `O=C(Cl)c1cccc(C(=O)Cl)c1`, the Potency entry in assay [1], in [2], in assay [4], in assay [5], in assay [6] and in [7] was “inactive” each time. Moreover, the Potency entry in [8], in assay [9] and in [10] was “inactive” in each case. Besides, the max response in [3] was 7.93% (inactive) and 0.091% (inactive).
As to `O=C(OCc1ccccc1)c1ccc(O)cc1`, the Potency result in [1], in [2], in assay [4], in [5], in assay [6] and in assay [7] was “inactive” each time. Further, the Potency result in assay [9] and in assay [10] was “inactive” each time. In addition, the max response in assay [3] was -24.2% (inactive). Also, the Potency in assay [8] was 49 µM (active) and inactive.
As for `COC(c1ccccc1)(c1ccccc1)[C@H](Oc1nc(C)cc(C)n1)C(=O)O`, the Potency result in assay [1], in [2], in assay [4], in assay [5], in assay [6] and in assay [7] was “inactive” each time. The Potency result in [8], in assay [9] and in [10] was “inactive” each time. In [3], the max response is -3.67% (inactive).
In the case of `COc1nc(C)nc(Cl)c1NC1=NCCN1`, the Potency result in assay [1], in [2], in [4], in [5], in [6] and in assay [7] was “inactive” throughout. Moreover, the Potency entry in assay [8], in assay [9] and in assay [10] was “inactive” each time. Also, in assay [3], the max response is 2.57% (inactive).
As to `Cc1cccc2n[nH]nc12`, the Potency entry in [1], in assay [2], in assay [4], in [6], in assay [8] and in assay [9] was “inactive” throughout. Further, the Potency result in [10] was “inactive”. In addition, the max response in assay [3] is -0.386% (inactive). The Potency result in assay [5] was “inactive and 38.9 µM (active)”; in assay [7], “inactive and 38.9 µM (active)”.
Consider `CC(=O)O[C@]1(C(C)=O)CC[C@H]2[C@@H]3C[C@H](C)C4=CC(=O)CC[C@]4(C)[C@H]3CC[C@@]21C`, for which the Potency in [1] is 17.4 µM (active); in assay [3], 19.5 µM (active) and 9.52 µM (active); in assay [9] it was 691 nM (active) and 756 nM (active). Besides, the Potency result in assay [2], in assay [4], in [5], in assay [6], in [7] and in assay [8] was “inactive” in each case. The Potency result in assay [10] is “inactive”.
With `CC(=O)CC(=O)Nc1ccc2[nH]c(=O)[nH]c2c1`, the Potency entry in assay [1], in assay [2], in assay [4], in [5], in assay [6] and in assay [7] was “inactive” each time. For the same molecule, the Potency result in assay [8], in assay [9] and in assay [10] was “inactive” in each case. Further, the max response in assay [3] was -1.76% (inactive).
As to `CCCCOCCOC(=O)c1ccccc1C(=O)OCCOCCCC`, the Potency result in assay [1], in [2], in [4], in assay [5], in [6] and in assay [7] was “inactive” each time. For the same molecule, the Potency result in assay [8], in assay [9] and in assay [10] was “inactive” in each case. Besides, the max response in assay [3] was -18.4% (inactive).
With `CCC(C)(Oc1ccc(C2(c3ccc(OC(C)(CC)C(=O)O)cc3)CCCCC2)cc1)C(=O)O` (stereo not given), the Potency result in [1], in assay [2], in [4], in [5], in assay [6] and in assay [7] was “inactive” in each case. Further, the Potency entry in assay [8], in [9] and in assay [10] was “inactive” in each case. The max response in [3] is 8.3% (inactive).
In the case of `NC(N)=NC(=O)Cc1c(Cl)cccc1Cl`, the Potency result in assay [1], in assay [2], in [4], in assay [5], in assay [6] and in assay [7] was “inactive” in each case. The Potency entry in assay [8], in [9] and in assay [10] was “inactive” in each case. Further, in assay [3], the max response is -13.5% (inactive).
As to `NCCO`, the Potency entry in assay [1], in [2], in assay [4], in assay [5], in assay [6] and in [7] was “inactive” throughout. The Potency entry in assay [8], in [9] and in [10] was “inactive” each time. Moreover, the max response in assay [3] was -3.29% (inactive) and 1.65% (inactive).
Take `O`: the Potency entry in assay [1], in [2], in assay [4], in assay [5], in assay [6] and in assay [7] was “inactive” throughout. For the same molecule, the Potency result in assay [8], in assay [9] and in [10] was “inactive” throughout. In assay [3], the max response was 0.569% (inactive) and 9.85% (inactive).
In the case of `CCOc1ccc2c(c1)C(C)=CC(C)(C)N2`, the Potency result in assay [1], in [2], in [4], in assay [5], in [6] and in assay [7] was “inactive” each time. For the same molecule, the Potency result in assay [8], in assay [9] and in assay [10] was “inactive” in each case. Besides, the max response in assay [3] was -10.3% (inactive) and 3.02% (inactive).
`CCOc1ccccc1C(N)=O`: the Potency result in assay [1], in [2], in assay [4], in assay [5], in assay [6] and in [7] was “inactive” each time. The Potency entry in [8], in assay [9] and in assay [10] was “inactive” in each case. The max response in assay [3] is -15.3% (inactive) and 4.4% (inactive).
As to `CC1COC(=O)O1` (stereo not given), the Potency entry in assay [1], in assay [2], in [4], in assay [6], in assay [9] and in [10] was “inactive” throughout. The max response in assay [3] was 9.29% (inactive) and -24.4% (inactive). In addition, the Potency result was “inactive and 38.9 µM (active)” in [5]; “inactive and 43.6 µM (active)” in assay [7]; “inactive and 43.6 µM (active)” in [8].
